Data published in PubChem BioAssay (Tox21).
Records with an inconclusive call do not appear. The source made the active and inactive calls. Unless noted, calls come from the whole dose curve.

Experiments:
[1] = Nuclear factor erythroid 2-related factor 2/antioxidant responsive element (Nrf2/ARE) small molecule agonists: qHTS cell viability counter screen in human keratinocytes (AID 1919968; active = well fitted curve in the direction sought with a large enough effect in the repeat runs; an effect the other way counts as inactive or inconclusive; note: nearly all actives have a fitted effect of over 55% in size)
Method in brief: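 Cells of the KeratinoSens line were plated at 1,500 per well and left for 5 h before compound transfer from DMSO stocks. After a 23 h incubation (37 C, 5% CO2), CellTiter-Fluor was added. Signal was taken as fluorescence intensity 1 h later.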

[2] = Nuclear factor erythroid 2-related factor 2/antioxidant responsive element (Nrf2/ARE) small molecule agonists: luciferase reporter gene qHTS assay in human keratinocytes (AID 1919969); note: nearly all actives have a fitted effect of over 35% in size
[3] = target: Gonadotropin-releasing hormone receptor (Homo sapiens) (UniProt P30968); assay: Human gonadotropin-releasing hormone receptor (GnRHR) small molecule agonists, calcium flux assay in GnRHR-HEK293 cells (AID 1920063); note: nearly all actives have a fitted effect of over 35% in size
Method in brief: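 Compounds dissolved in DMSO are pin-transferred onto dye-loaded GnRHR-HEK293 cells, which were seeded 18 h before at 37 C/5% CO2. Calcium signal is read as fluorescence intensity at 1 s intervals for 3 min.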

[4] = target: KiSS-1 receptor (Homo sapiens) (UniProt Q969F8); assay: Human kisspeptin (KISS1R) small molecule agonists, calcium flux assay in KISS1R-HEK293 cells (AID 1920064; active = well fitted curve in the direction sought with a large enough effect in the repeat runs; an effect the other way counts as inactive or inconclusive)
Method in brief: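 Cell line: HEK293, stable human KISS1R. Dye loading 1 h at 37 C after 18 h culture. Read: kinetic fluorescence, 480/540 nm, 3 min at 1 s intervals.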

[5] = G protein-coupled receptor (GPCR) small molecule agonists, calcium flux assay: HEK293 wild type cell line counter screen (AID 1920065)
Method in brief: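 Tox21 10K compounds, 15 concentrations each in triplicate, pin-transferred in DMSO onto dye-loaded cells; kinetic read at 480/540 nm for 3 min, 1 s intervals.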

[6] = p53 small molecule agonists, cell-based qHTS assay with human liver microsomes (AID 1963577);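 note: p53 response element beta-lactamase reporter cells with liver microsomes plus NADPH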
Method in brief: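 16 h, 37 C exposure of p53RE-bla cells to compounds with human liver microsomes and NADPH (0.5 mg/mL final each); detection via LiveBLAzer mixture, 2 h dark at room temperature.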

[7] = p53 small molecule agonists, cell-based qHTS assay with rat liver microsomes (AID 1963578)
Method in brief: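 With rat liver microsomes and NADPH present (0.5 mg/mL final each), p53RE-bla cells are treated with compound for 16 h at 37 C. LiveBLAzer detection mixture is then applied for 2 h at room temperature in the dark.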

[8] = p53 small molecule agonists, cell-based qHTS assay with human liver microsomes: qHTS cell viability counter screen (AID 1963579); note: nearly all actives have a fitted effect of over 45% in size
Method in brief: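 In this multiplexed counter screen, the reporter plates were subsequently treated with CellTiter-Glo so that cell viability, reflected by luminescence, could be recorded for p53RE-bla cells dosed 16 h with compounds under microsomal activation (HLM and NADPH).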

[9] = p53 small molecule agonists, cell-based qHTS assay with rat liver microsomes: qHTS cell viability counter screen (AID 1963580); note: nearly all actives have a fitted effect of over 45% in size
Method in brief: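 After the beta-lactamase ratio was read, CellTiter-Glo was added to the same wells and luminescence measured at 30 min; cells had been treated 16 h at 37 C with compounds, rat liver microsomes and NADPH (0.5 mg/mL final each).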

[10] = p53 small molecule agonists, cell-based qHTS assay: qHTS cell viability counter screen (AID 1963581); note: nearly all actives have a fitted effect of over 45% in size
Method in brief: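 ATP content measured by luminescence in HCT-116 p53RE-bla cells treated 16 h at 37 C, same wells as the reporter screen.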

[11] = p53 small molecule agonists, cell-based qHTS assay (AID 1963582; active = well fitted activation curve with a large enough effect in the signal ratio in the repeat runs, not every such curve was filed as active; the % refers to the signal ratio)
Method in brief: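 16 h compound exposure (37 C) of p53 response element–bla cells, preceded by 5 h recovery at 37 C/5% CO2; read-out via LiveBLAzer B/G FRET substrate, 2 h RT, fluorescence intensity.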

[12] = target: 5-hydroxytryptamine receptor 2A (Homo sapiens) (UniProt P28223); assay: 5-hydroxytryptamine receptor 2A (HTR2A) small molecule antagonists, cell-based qHTS assay (AID 1963586); note: nearly all actives have a fitted effect of over 45% in size
Method in brief: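 CHO cells stably expressing human HTR2A were plated for 18 h at 37 C, then loaded with calcium dye for 1 h. Compounds were preincubated 5 min at room temperature before DOI (4 nM solution) was added. Kinetic fluorescence was read for 3 min.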

[13] = target: 5-hydroxytryptamine receptor 2A (Homo sapiens) (UniProt P28223); assay: 5-hydroxytryptamine receptor 2A (HTR2A) small molecule agonists, cell-based qHTS assay (AID 1963587); note: nearly all actives have a fitted effect of over 30% in size
Method in brief: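 CHO cells stably expressing human HTR2A, plated 18 h, loaded with calcium dye 1 h at 37 C. Agonist mode: compounds added and intracellular calcium fluorescence recorded kinetically for 2 min at 1 sec intervals.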

[14] = target: Muscarinic acetylcholine receptor M1 (Homo sapiens) (UniProt P11229); assay: Cholinergic receptor muscarinic 1 (CHRM1) small molecule antagonists, cell-based qHTS assay (AID 1963588); note: nearly all actives have a fitted effect of over 40% in size; note: potency is the fitted concentration of half-maximal effect
Method in brief: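 Compounds were tested at 15 concentrations in three independent runs. Dye-loaded CHRM1-CHO cells were exposed 5 min at room temperature before stimulation by acetylcholine added at 50nM. Intracellular calcium was read kinetically on FDSS for 3 min.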

[15] = target: Muscarinic acetylcholine receptor M1 (Homo sapiens) (UniProt P11229); assay: Cholinergic receptor muscarinic 1 (CHRM1) small molecule agonists, cell-based qHTS assay (AID 1963589); note: nearly all actives have a fitted effect of over 35% in size
Method in brief: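 Homogeneous fluorescence calcium flux, agonist mode. Human M1-expressing CHO cells; compound dosed at 15 concentrations, three independent runs; signal sampled every 1 sec.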

[16] = cAMP Responsive Elements (CRE) small molecule agonists, cell-based qHTS assay (AID 1963590)
Method in brief: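 HEK 293T cells stably bearing CRE-bla were plated at 2,000 cells per well and rested 18 h. Compounds, positive controls or DMSO were added for 3 h at 37 C. LiveBLAzer B/G substrate was then loaded for 2 h at room temperature.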

[17] = cAMP Responsive Elements (CRE) small molecule antagonists, cell-based qHTS assay (AID 1963591; active = well fitted inhibition curve with a large enough effect in the signal ratio in the repeat runs, not every such curve was filed as active; the % refers to the signal ratio)
Method in brief: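 First, CRE-bla HEK293T cells settled 18 h at 37 C. Next, compound and 0.25 uM final NKH477 were applied for 3 h. Last, LiveBLAzer B/G substrate was loaded for 2 h at room temperature.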

[18] = target: Beta-2 adrenergic receptor (Homo sapiens) (UniProt P07550); assay: Adrenergic beta2 receptor (ADRB2) small molecule antagonists, cell-based qHTS assay (AID 1963592); note: series mostly up to about 92 µM; nearly all actives have a fitted effect of over 50% in size
Method in brief: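 Assay format: CHO-ADRB2 cells, 18-20hr seeding at 37C/5% CO2, then compound plus 1nM isoproterenol agonist mix for 0.5hr RT. Homogeneous time-resolved fluorescence cAMP detection after 1hr, expressed as 665/615 nm ratio.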

[19] = target: D(2) dopamine receptor (Homo sapiens) (UniProt P14416); assay: Dopamine D2 receptor (DRD2) small molecule agonists, cell-based qHTS assay (AID 1963594); note: nearly all actives have a fitted effect of over 35% in size
Method in brief: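 HEK293 cells stably expressing human DRD2, pre-treated with PDE inhibitor Ro20-1724 (0.1 mM final) and compound 10 min at room temperature, then stimulated with NKH477 (200nM […]) for 30 min. cAMP read by HTRF (665/620 nm).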

[20] = target: D(2) dopamine receptor (Homo sapiens) (UniProt P14416); assay: Dopamine D2 receptor (DRD2) small molecule antagonists, cell-based qHTS assay (AID 1963595; active = well fitted inhibition curve with a large enough effect in the signal ratio in the repeat runs, with a control signal flat; the % refers to the signal ratio)
Method in brief: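 Readout: HTRF cAMP, cAMP-d2 competing with cellular cAMP for anti-cAMP cryptate, read after 1 h. Cells: DRD2-HEK293. Conditions: 0.1 mM Ro20-1724, 12 nM quinpirole, 200 nM NKH477, 30 min RT.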

Measured: Potency

Chain of KiSS-1 receptor (Homo sapiens) (Q969F8 whole entry, looked up): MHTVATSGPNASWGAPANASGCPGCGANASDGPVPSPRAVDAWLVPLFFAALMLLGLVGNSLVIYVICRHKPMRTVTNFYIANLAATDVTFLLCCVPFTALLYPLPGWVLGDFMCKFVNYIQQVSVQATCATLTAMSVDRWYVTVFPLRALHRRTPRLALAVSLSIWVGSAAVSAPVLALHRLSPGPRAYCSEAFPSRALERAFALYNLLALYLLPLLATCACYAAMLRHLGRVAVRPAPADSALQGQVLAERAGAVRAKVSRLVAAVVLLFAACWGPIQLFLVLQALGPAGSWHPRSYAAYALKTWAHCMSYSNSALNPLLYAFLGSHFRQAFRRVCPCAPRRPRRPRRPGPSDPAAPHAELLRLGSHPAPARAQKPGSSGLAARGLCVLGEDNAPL
Chain of D(2) dopamine receptor (Homo sapiens) (P14416 whole entry, looked up): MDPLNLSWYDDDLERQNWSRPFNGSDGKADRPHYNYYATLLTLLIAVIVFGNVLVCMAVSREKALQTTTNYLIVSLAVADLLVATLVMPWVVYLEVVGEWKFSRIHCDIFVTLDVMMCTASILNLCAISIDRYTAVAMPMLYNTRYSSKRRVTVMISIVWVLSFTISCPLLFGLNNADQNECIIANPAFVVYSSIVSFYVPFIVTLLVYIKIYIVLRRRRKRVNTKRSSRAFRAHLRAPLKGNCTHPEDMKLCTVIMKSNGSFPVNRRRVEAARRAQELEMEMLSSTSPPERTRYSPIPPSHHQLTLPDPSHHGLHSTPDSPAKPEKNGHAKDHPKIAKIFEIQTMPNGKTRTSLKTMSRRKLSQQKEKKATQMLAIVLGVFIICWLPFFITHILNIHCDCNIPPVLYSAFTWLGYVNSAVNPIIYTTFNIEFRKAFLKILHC
Chain of Muscarinic acetylcholine receptor M1 (Homo sapiens) (P11229 whole entry, looked up): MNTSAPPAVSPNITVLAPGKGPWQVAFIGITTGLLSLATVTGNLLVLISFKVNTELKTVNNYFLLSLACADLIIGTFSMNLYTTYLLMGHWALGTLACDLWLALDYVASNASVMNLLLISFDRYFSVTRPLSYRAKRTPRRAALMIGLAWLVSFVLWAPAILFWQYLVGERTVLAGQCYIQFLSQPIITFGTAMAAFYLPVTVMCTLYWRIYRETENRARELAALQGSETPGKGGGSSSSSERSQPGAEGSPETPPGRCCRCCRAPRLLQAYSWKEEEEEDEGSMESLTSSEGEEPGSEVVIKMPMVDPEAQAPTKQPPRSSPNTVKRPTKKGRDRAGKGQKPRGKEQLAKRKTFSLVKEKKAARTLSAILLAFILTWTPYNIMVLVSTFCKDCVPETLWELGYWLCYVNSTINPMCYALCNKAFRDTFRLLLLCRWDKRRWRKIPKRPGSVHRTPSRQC
Chain of Beta-2 adrenergic receptor (Homo sapiens) (P07550 whole entry, looked up): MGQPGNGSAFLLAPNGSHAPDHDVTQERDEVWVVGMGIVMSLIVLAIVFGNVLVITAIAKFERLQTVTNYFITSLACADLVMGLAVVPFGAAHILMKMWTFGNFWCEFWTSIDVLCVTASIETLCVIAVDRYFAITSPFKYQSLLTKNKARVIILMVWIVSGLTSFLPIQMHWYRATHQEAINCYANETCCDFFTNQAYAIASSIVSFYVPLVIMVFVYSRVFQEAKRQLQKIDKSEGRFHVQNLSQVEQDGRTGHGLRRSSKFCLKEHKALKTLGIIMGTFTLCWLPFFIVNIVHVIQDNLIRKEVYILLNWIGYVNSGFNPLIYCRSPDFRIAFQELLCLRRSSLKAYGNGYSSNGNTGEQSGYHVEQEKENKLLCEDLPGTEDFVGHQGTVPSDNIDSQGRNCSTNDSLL
Chain of 5-hydroxytryptamine receptor 2A (Homo sapiens) (P28223 whole entry, looked up): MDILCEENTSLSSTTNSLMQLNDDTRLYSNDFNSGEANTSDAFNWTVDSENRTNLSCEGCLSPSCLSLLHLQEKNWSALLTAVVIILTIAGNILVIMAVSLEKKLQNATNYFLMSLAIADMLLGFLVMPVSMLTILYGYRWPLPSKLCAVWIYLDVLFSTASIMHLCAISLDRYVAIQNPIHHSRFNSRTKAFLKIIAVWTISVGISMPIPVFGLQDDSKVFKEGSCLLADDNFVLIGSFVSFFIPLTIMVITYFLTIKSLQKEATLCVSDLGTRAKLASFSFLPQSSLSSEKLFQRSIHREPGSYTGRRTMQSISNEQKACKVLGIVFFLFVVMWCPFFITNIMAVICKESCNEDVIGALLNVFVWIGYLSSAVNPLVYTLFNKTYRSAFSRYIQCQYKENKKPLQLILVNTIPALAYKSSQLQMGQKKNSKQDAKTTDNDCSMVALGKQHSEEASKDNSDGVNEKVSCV
Chain of Gonadotropin-releasing hormone receptor (Homo sapiens) (P30968 whole entry, looked up): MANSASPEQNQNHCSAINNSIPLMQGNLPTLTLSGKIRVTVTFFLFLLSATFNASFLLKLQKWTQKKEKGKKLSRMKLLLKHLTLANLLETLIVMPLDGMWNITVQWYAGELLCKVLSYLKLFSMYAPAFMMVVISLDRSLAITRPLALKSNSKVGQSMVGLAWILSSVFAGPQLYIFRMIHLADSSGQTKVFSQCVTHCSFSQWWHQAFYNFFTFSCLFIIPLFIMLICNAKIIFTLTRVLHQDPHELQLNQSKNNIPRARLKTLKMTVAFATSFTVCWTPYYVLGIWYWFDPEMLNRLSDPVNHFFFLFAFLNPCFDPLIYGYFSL

CCN(C=O)CC
not listed: [20]
inactive: all other assays above

ClC(c1ccccc1)(c1ccccc1)c1ccccc1
inactive: all assays above

CC1(C)[C@@H]2CC[C@]3(C2)[C@@H]1C(=O)CCC3(C)C
inactive: all assays above

COc1ccccc1NC(=O)CC(C)=O
inactive: all assays above

O=CC1CC=CCC1 (stereo not drawn)
inactive: all assays above

O=C(CCS)OCC(COC(=O)CCS)(COC(=O)CCS)COC(=O)CCS
not listed: [20]
inactive: all other assays above

O=C(C(=O)c1ccco1)c1ccco1
not listed: [20]
inactive: all other assays above

O=C(O[C@@H](C(=O)O)[C@@H](OC(=O)c1ccccc1)C(=O)O)c1ccccc1
inactive: all assays above

Nc1c(Br)cc([N+](=O)[O-])cc1Br
inactive: all assays above

C1CCCC1
inactive: all assays above

CN(C)CCCNCCC#N
inactive: all assays above

ClCCCl
not listed: [20]
inactive: all other assays above

COCCOCCOCCOCCO
inactive: all assays above

Clc1nc2ccccc2s1
inactive: all assays above

CCC(=O)O[C@@H]1C[C@H]2CC[C@]1(C)C2(C)C
inactive: all assays above

C=CCOc1cc(Cl)ccc1C(=O)NCCN(CC)CC
active: [14] 4.6 µM
not listed: [20]
inactive: all other assays above

Cc1ccc(C(C)NC(=O)[C@@H](NC(=O)OC(C)C)C(C)C)cc1 (stereo partly drawn)
not listed: [20]
inactive: all other assays above

CO[Si](CCCOCC1CO1)(OC)OC (stereo not drawn)
inactive: all assays above

CCC(C)(C)C1CCCCC1OC(C)=O (stereo not drawn)
inactive: all assays above

Cc1cccc2cccnc12
not listed: [20]
inactive: all other assays above
